The results in this text go back to PubChem BioAssay (Tox21).

Several values for one entry are separate records, joined by “and”; a condition that tells them apart may be missing. Equal values may be shown once. Records with an inconclusive call do not appear. More than one record can exist for a structure, and the calls need not agree. Activity calls are given as the source filed them. Unless noted, calls follow the shape of the dose curve; as a rule, active = well fitted curve in the direction sought with a large enough effect in the repeat runs; inconclusive = weak or mixed curves; inactive = no such curve, though single readings can be large; an effect the other way counts as inactive or inconclusive.

Assay [1] is described as follows: qHTS assay to identify small molecule antagonists of the estrogen receptor alpha (ER-alpha) signaling pathway using the BG1 cell line in the presence of 0.1 nM 17-beta-estradiol - cell viability counter screen (AID 1259241). Also: nearly all actives have a fitted effect of over 40% in size. Also: potency is read from the fitted curve at half-maximal effect. The essentials:
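VM7Luc4E2 cells (endogenous full-length ER-alpha, 4xERE-luciferase), cultured 5 days in charcoal-stripped serum, exposed to compounds with 0.1 nM 17beta-estradiol (final) for 22 hr at 37C. Viability read in same wells as live-cell protease fluorescence after 30 min.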
Background: In qHTS, concentration-response curves come from the screen itself.

In assay [2] the target is Androgen receptor (Homo sapiens) (UniProt P10275). The experiment in a line: qHTS assay to identify small molecule antagonists of the androgen receptor (AR) signaling pathway using the MDA cell line in the presence of 0.5 nM R1881 (AID 1259243). Also: nearly all actives have a fitted effect of over 50% in size. Also: potency is read from the fitted curve at half-maximal effect. The method in brief: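 Reporter cells cultured without CO2 receive test chemicals, then 0.5 nM R1881 final; after 16 hr at 37C, ONE-Glo is added and light output recorded.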

Assay [3] addresses Estrogen receptor (Homo sapiens) (UniProt P03372). The experiment in a line: qHTS assay to identify small molecule antagonists of the estrogen receptor alpha (ER-alpha) signaling pathway using the BG1 cell line in the presence of 0.1 nM 17-beta-estradiol (AID 1259244). Also: nearly all actives have a fitted effect of over 50% in size. Also: potency is read from the fitted curve at half-maximal effect. The essentials:
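Estradiol at 0.1 nM (final) stimulates the endogenous ER-alpha of VM7Luc4E2 cells carrying an ERE-driven luciferase; compounds are co-incubated 22 h at 37C and luciferase output quantified by luminescence.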

Assay [4] can be described thus: qHTS assay to identify small molecule HDAC inhibitors (AID 1259364). Also: potency is read from the fitted curve at half-maximal effect.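 Also: wild-type HCT-116 cells with endogenous class I/II HDAC activity; nearly all actives have a fitted effect of over 45% in size.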 The method in brief:
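Read-out: luminescence of HDAC-Glo I/II reagent, 30 min RT, reflecting class I/II deacetylase activity in whole HCT-116 cells pre-exposed 2 h to DMSO-dissolved compounds.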

A short description of assay [5]: qHTS assay to identify small molecule HDAC inhibitors - cell viability counter screen (AID 1259365). Also: series mostly up to about 92 µM; nearly all actives have a fitted effect of over 50% in size. The essentials:
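Wild-type HCT-116 cells, 1,500/well, cultured overnight, then compound-treated 2 h at 37 C. Viability measured as ATP luminescence with CellTiter-Glo after 30 min at room temperature.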

The nature of assay [6]: qHTS assay to identify small molecule agonists of the sonic hedgehog signaling (Shh) pathway - cell viability counter screen (AID 1259366). Also: nearly all actives have a fitted effect of over 50% in size. Also: potency is read from the fitted curve at half-maximal effect. The method in brief:
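NIH/3T3-derived Gli1-Luc reporter cells, 2,000 per well, received compound after 4 h and were treated about 23 h at 37C. Viability measured in the same wells by CellTiter-Fluor fluorescence after 1 h.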

Assay [7] in a line: qHTS assay to identify small molecule antagonists of the sonic hedgehog signaling (Shh) pathway - cell viability counter screen (AID 1259367). Also: nearly all actives have a fitted effect of over 55% in size. Also: potency is read from the fitted curve at half-maximal effect. The method in brief: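 After a 4 hr settling period, 3T3 Gli1-Luc cells were treated with DMSO-dissolved chemicals and conditioned medium, kept 24 hr at 37C in 5% CO2, and assayed for viability by CellTiter-Fluor fluorescence following 1 hr reagent incubation.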

Assay [8] in a line: qHTS assay to identify small molecule agonists of the sonic hedgehog signaling (Shh) pathway (AID 1259368; calls by dose curve;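 also: NIH/3T3-derived 3T3Gli1-Luc cells carrying a stable Gli1-driven firefly luciferase reporter; series mostly up to about 92 µM; nearly all actives have a fitted effect of over 15% in size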). The essentials:
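A Gli1 transcriptional response element controlled firefly luciferase in 3T3Gli1-Luc cells. Compounds and a positive control were added 4 hr after plating, and cells were incubated a further 24 hr at 37 C before luminescence detection.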

Assay [9] in a line: qHTS assay to identify small molecule antagonists of the sonic hedgehog signaling (Shh) pathway (AID 1259369; calls by dose curve; also: nearly all actives have a fitted effect of over 45% in size; also: potency is read from the fitted curve at half-maximal effect). The method in brief: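 For antagonist detection, the reporter line received test compounds together with conditioned medium, incubated 24hr at 37 C, 5% CO2, then luminescence was recorded following 30min room-temperature luciferase reagent incubation.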
Assay [10] can be described thus: qHTS assay to identify small molecule agonists of the androgen receptor (AR) signaling pathway in the presence of an antagonist - cell viability counter screen (AID 1259379). Also: nearly all actives have a fitted effect of over 25% in size. Also: potency is read from the fitted curve at half-maximal effect. The method in brief: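 Seed MDA-kb2 at 3,000 cells/well; incubate 5 hr, 37C, 0% CO2. Add nilutamide to 3.0uM final, then pin compounds at 15 concentrations. Incubate 16 hr. Add CellTiter-Fluor at 15 hr, read fluorescence after 1 hr.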

The nature of assay [11]: qHTS assay to identify small molecule agonists of the estrogen receptor beta (ER-beta) signaling pathway - cell viability counter screen (AID 1259380). Also: nearly all actives have a fitted effect of over 30% in size. Also: potency is read from the fitted curve at half-maximal effect. The essentials:
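CellTiter-Glo read, 30 min RT, same wells as bla assay; cells ER-beta-UAS-bla HEK293T; 16 hr compound, 37C; medium 2% charcoal-stripped FBS.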

For assay [12], the target named is Androgen receptor (Homo sapiens) (UniProt P10275). The experiment in a line: qHTS assay to identify small molecule agonists of the androgen receptor (AR) signaling pathway in the presence of an antagonist (AID 1259381; calls by dose curve; also: nearly all actives have a fitted effect of over 15% in size). The method in brief: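 Test compounds at 15 concentrations were incubated for 16hr with MDA-kb2 reporter cells in presence of 3.0uM nilutamide (final). Signal: ONE-Glo luciferase luminescence.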

Assay [13] in a line: qHTS assay to identify small molecule antagonists of the estrogen receptor beta (ER-beta) signaling pathway - cell viability counter screen (AID 1259382). Also: nearly all actives have a fitted effect of over 55% in size. Also: potency is read from the fitted curve at half-maximal effect. The essentials:
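In this multiplexed counter screen, cells were seeded at 2,000 per well in medium with 2% charcoal-stripped FBS and incubated 6 hr before compound and 1nM final E2 were added. Sixteen hours later, ATP-based luminescence reported viability.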

The target in assay [14] is Estrogen receptor (Homo sapiens) (UniProt P03372). The experiment in a line: qHTS assay to identify small molecule agonists of the estrogen receptor alpha (ER-alpha) signaling pathway in the presence of an antagonist (AID 1259383; calls by dose curve; also: top concentration of the series differs between compounds; nearly all actives have a fitted effect of over 15% in size). The method in brief: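 Stably transfected VM7Luc4E2 reporter cells, kept 5 days in charcoal-stripped serum, received ICI-182,780 at 10.0nM final before compound addition. Following 22hr incubation at 37C and 5% CO2, luciferase signal was read by luminescence.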

Assay [15] can be described thus: qHTS assay to identify small molecule agonists or antagonists of the thyroid stimulating hormone receptor (TSHR) signaling pathway - wild type cell line counter screen (AID 1259384; calls by dose curve). The method in brief: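 Wild-type HEK293 cells were plated 18 h at 37 C/5% CO2, pin-dosed with compound plus Ro20-1724 medium, held 30 min at room temperature, then given cAMP-d2 and anti-cAMP-cryptate; fluorescence was read after 1 h. Fifteen concentrations, triplicate.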

The target in assay [16] is Thyrotropin receptor (Homo sapiens) (UniProt P16473). The experiment in a line: qHTS assay to identify small molecule antagonists of the thyroid stimulating hormone receptor (TSHR) signaling pathway (AID 1259385; calls by dose curve; also: nearly all actives have a fitted effect of over 20% in size). The method in brief: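 TSHR-HEK293 cells were plated and held 18 h at 37C/5% CO2, then given compound plus Ro20-1724 and stimulated with TSH at 1.5 ng/mL final. After 30 min at room temperature, cAMP was detected with cAMP-d2/anti-cAMP-cryptate (1 h) by fluorescence.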

Assay [17] addresses Estrogen receptor beta (Homo sapiens) (UniProt Q92731). The experiment in a line: qHTS assay to identify small molecule antagonists of the estrogen receptor beta (ER-beta) signaling pathway (AID 1259378; active = well fitted inhibition curve with a large enough effect in the signal ratio in the repeat runs, not every such curve was filed as active; the % refers to the signal ratio; also: potency is read from the fitted curve at half-maximal effect). The method in brief:
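ER-beta-UAS-bla HEK293T (GripTite) cells in 2% charcoal-stripped FBS medium were preincubated 6 hr at 37C, dosed with compound, then stimulated with 1 nM E2 (final) for 16 hr; beta-lactamase reporter read by B/G FRET fluorescence after 2 hr substrate loading.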

The nature of assay [18]: qHTS assay to identify small molecule antagonists of the androgen receptor (AR) signaling pathway using the MDA cell line in the presence of 0.5 nM R1881 - cell viability counter screen (AID 1259242). Also: nearly all actives have a fitted effect of over 45% in size. The method in brief:
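Viability of MDA-kb2 cells was multiplexed with the luciferase AR readout; after 16 hr with compounds and R1881 at 0.5 nM final, CellTiter-Fluor fluorescence was recorded.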

Assay [19] concerns the target Estrogen receptor beta (Homo sapiens) (UniProt Q92731). The experiment in a line: qHTS assay to identify small molecule agonists of the estrogen receptor beta (ER-beta) signaling pathway (AID 1259377; active = well fitted activation curve with a large enough effect in the signal ratio in the repeat runs, not every such curve was filed as active; the % refers to the signal ratio). The essentials:
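ER-beta-UAS-bla HEK293T cells in medium with 2% charcoal-stripped FBS were exposed to compounds for 16 h at 37C. Beta-lactamase reporter activity was read as fluorescence after 2 h with LiveBLAzer B/G FRET substrate at room temperature.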

Chain of Androgen receptor (Homo sapiens) (P10275 whole entry, looked up): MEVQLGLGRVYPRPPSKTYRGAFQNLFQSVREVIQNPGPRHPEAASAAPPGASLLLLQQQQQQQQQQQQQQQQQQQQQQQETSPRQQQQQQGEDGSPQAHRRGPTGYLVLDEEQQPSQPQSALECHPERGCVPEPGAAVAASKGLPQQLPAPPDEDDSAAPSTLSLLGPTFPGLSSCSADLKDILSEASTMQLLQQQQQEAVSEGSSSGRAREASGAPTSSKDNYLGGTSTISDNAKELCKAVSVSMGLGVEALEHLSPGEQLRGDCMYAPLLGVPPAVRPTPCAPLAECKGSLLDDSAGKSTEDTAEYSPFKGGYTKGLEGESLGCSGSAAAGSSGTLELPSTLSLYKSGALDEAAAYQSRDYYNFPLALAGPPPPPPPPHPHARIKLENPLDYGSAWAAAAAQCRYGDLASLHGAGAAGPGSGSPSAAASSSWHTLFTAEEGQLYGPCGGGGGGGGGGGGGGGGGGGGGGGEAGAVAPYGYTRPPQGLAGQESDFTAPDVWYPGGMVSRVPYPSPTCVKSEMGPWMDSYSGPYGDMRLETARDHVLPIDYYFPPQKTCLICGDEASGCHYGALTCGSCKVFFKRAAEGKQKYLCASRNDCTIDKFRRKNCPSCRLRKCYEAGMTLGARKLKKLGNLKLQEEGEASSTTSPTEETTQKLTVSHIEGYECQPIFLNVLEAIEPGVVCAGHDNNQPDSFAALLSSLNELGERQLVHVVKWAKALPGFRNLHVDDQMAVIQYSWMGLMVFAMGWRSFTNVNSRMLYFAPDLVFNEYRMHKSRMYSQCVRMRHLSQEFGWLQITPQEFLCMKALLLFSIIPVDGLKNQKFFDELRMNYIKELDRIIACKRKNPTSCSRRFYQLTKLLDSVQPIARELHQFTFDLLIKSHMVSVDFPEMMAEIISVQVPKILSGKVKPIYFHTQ
Chain of Estrogen receptor beta (Homo sapiens) (Q92731 whole entry, looked up): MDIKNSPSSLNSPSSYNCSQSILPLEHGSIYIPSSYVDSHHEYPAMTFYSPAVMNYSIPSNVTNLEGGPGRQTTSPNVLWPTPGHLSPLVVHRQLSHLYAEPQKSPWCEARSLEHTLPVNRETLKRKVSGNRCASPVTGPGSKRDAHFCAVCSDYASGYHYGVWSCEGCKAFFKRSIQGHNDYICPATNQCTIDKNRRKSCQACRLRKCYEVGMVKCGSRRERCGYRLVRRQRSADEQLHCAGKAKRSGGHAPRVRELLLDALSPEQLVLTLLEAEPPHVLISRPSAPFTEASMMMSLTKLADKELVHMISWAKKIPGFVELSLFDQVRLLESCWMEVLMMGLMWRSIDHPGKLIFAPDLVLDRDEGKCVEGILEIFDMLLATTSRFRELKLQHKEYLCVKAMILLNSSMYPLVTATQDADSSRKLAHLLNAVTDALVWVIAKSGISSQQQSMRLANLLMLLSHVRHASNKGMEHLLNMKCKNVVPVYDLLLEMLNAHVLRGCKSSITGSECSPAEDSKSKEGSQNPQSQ
Chain of Estrogen receptor (Homo sapiens) (P03372 whole entry, looked up): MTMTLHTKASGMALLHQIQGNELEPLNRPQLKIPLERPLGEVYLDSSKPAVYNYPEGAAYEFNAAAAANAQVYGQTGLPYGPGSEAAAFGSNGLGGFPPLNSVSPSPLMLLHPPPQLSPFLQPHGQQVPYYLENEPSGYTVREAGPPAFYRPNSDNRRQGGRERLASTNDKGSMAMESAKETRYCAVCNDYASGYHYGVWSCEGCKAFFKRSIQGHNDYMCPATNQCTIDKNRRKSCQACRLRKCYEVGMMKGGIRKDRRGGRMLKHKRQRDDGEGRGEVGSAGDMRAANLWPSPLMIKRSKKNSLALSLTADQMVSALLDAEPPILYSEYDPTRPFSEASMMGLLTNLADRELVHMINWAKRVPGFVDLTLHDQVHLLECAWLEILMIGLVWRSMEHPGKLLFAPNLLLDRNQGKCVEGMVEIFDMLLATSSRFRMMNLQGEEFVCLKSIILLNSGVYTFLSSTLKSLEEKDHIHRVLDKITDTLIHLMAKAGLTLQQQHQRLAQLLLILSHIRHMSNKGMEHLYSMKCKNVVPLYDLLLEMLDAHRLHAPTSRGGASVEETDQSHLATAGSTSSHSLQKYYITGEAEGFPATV
Chain of Thyrotropin receptor (Homo sapiens) (P16473 whole entry, looked up): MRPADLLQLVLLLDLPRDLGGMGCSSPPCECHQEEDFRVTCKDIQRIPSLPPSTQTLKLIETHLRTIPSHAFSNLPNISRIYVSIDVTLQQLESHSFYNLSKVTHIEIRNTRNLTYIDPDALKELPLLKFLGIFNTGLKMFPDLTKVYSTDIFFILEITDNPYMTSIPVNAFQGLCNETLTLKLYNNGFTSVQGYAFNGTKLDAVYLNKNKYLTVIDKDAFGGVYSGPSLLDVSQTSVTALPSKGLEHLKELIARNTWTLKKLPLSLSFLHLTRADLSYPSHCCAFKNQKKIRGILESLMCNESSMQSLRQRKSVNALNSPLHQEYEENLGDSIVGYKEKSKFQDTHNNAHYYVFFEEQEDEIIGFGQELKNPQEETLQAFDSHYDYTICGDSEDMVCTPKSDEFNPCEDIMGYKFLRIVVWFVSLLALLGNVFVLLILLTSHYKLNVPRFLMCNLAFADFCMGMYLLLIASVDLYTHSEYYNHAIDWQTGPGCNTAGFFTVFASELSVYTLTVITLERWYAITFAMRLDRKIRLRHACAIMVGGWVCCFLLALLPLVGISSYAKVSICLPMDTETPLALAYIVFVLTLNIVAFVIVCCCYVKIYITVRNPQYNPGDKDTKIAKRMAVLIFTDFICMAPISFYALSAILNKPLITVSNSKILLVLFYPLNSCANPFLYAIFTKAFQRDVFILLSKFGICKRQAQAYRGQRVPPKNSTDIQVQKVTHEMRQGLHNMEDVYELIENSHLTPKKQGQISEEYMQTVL

As for `COc1ccc([N+](=O)[O-])cc1O`, the Potency result in [1], in [2], in [3], in assay [4], in assay [5] and in [6] was “inactive” in each case. For the same compound, the Potency entry in assay [7], in assay [8], in [9], in assay [10], in [11] and in assay [12] was “inactive” throughout. The Potency entry in assay [13], in [14] and in assay [16] was “inactive” throughout. Moreover, the result in assay [15] was inactive.

For `Cc1cc(N=Nc2ccccc2C)ccc1N`, the Potency is 24.3 µM (active) in [1]; 54.5 µM (active) and 48.6 µM (active) in assay [2]; 8.63 µM (active) and 4.86 µM (active) in assay [4]; 27.3 µM (active) and 30.6 µM (active) in assay [6]; 27.3 µM (active) and 30.6 µM (active) in assay [7]; 19.3 µM (active) and inactive in assay [9]. Besides, the Potency in assay [17] is 19.3 µM (active); in assay [10], 30.6 µM (active) and 34.4 µM (active); in assay [11], 27.3 µM (active); in [13], 54.5 µM (active). In addition, the Potency entry in assay [5], in [8] and in assay [12] was “inactive” each time. Further, the compound was classed as inactive in assay [15].

Take `C=CC(=O)OCC(COC(=O)C=C)(COC(=O)C=C)COC(=O)C=C`: the Potency is 19.3 µM (active) in [1]; 4.33 µM (active) in assay [2]; 15.4 µM (active) in assay [3]; 5.45 µM (active) in assay [6]; 7.7 µM (active) in [7]; 6.86 µM (active) in [9]. For the same compound, the Potency was 12.2 µM (active) in assay [10], 7.7 µM (active) in [11] and 9.69 µM (active) in [13]. Moreover, the Potency entry in assay [4], in assay [8], in [12] and in [14] was “inactive” each time. For the same compound, the compound was called inactive in [15].

Turning to `c1cc[c]([Sb]([c]2ccccc2)[c]2ccccc2)cc1`, the Potency result in assay [1], in assay [18], in [4], in assay [5], in [6] and in assay [7] was “inactive” throughout. Further, the Potency entry in assay [8], in assay [10] and in [12] was “inactive” throughout. For the same compound, the Potency in assay [9] is 12.2 µM (active). Moreover, in assay [15], the outcome was inactive.

For `N#Cc1c(-c2ccc(Cl)cc2)[nH]c(C(F)(F)F)c1Br`, the Potency result in [1], in assay [4], in assay [5], in assay [8], in [12] and in assay [14] was “inactive” each time. In addition, in assay [16], the Potency entry was “inactive”. For the same compound, the Potency is 0.433 µM (active) in assay [2]; 0.611 µM (active) in assay [3]; 27.3 µM (active) in [7]; 0.969 µM (active) in assay [10]; 24.3 µM (active) in [11]; 38.6 µM (active) in [13]. In addition, the compound was classed as inactive in [15].

For the compound `CCOP(=S)(OCC)OC(Cl)C(Cl)(Cl)Cl` (stereo not given), the Potency result in assay [1], in assay [18], in assay [4], in assay [5], in assay [6] and in assay [7] was “inactive” in each case. In addition, the Potency entry in [8], in [19], in assay [17], in assay [10], in assay [11] and in [13] was “inactive” throughout. Also, the result in [15] was inactive.

As to `CC1(C)C(/C=C(\Cl)C(F)(F)F)C1C(=O)OC(C#N)c1cccc(Oc2ccccc2)c1` (stereo not given), the Potency result in assay [1], in assay [18], in assay [4], in [5], in [7] and in assay [8] was “inactive” throughout. The Potency entry in assay [9], in assay [19], in assay [17], in assay [10], in [11] and in [13] was “inactive” throughout. Moreover, the outcome in assay [15] was inactive.
